Assay outcomes deposited in PubChem by National Center for Advancing Translational Sciences (NCATS).
TGFb SMAD3 inh = inhibitors of TGF-b signaling. HepG2 CAGA-GFP TGF-b/SMAD3 reporter, GFP fluorescence, 18 h; TGF-beta stimulated, 500 pg/mL final. Potency, µM (doses to about 46.1 µM), usual class: inhibitors. 1.2% of 410,000 active. AID 588855; note: nearly all actives have a fitted effect of over 65% in size
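HEPG2 CAGA-GFP, 1000 cells/well; 2 h settle, 37 C; cpd via pin tool; TGF-b 500 pg/mL final; 18 h, 37 C; GFP imaging ex488/em500-530; %Activity normalised to -TGF-b and +DMSO controls; CRC fit, curve class.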
DRD3 agonist = D3 dopamine receptor (human) agonism; D3R DiscoveRx beta-arrestin cells, luminescence, 90 min; max activation, %; P35462; 0.58% of 410,000 active; in the data active = max activation above about 30%
Target sequence (P35462 whole entry, looked up): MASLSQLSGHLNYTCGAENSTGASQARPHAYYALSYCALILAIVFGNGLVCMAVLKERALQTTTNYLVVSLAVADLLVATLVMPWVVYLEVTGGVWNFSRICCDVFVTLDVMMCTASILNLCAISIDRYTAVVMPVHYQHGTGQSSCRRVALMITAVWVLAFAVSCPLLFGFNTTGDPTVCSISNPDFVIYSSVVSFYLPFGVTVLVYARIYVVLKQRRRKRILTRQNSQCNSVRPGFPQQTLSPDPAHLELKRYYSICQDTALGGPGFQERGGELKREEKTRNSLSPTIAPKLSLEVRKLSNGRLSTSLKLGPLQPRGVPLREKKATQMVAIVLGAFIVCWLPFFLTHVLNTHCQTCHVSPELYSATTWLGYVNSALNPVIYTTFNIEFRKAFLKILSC
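Cells at 1500/well, incubated overnight, then treated with pinned compounds (dopamine as control) for 90 min at 37 degrees C. DiscoveRx reagent added for 30 - 60 minutes at room temperature; luminescence read.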
D3 antag = antagonists of human D3 dopamine receptor | P35462 | D3R cells, DiscoveRx beta-arrestin luminescence, antagonist mode; active compounds read low | max response, negative = inhibition, % | 2.5% of 360,000 active | AID 652054; in the data active = max response below about -50%; inconclusive = no clear call, values can overlap the other calls
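Cells expressing the human receptor were seeded at 1500 cells/well, incubated overnight at 37 degrees C in 5% CO2, then exposed to library compounds with dopamine controls for 90 minutes at 37 degrees C before luminescent detection.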
HepG2 viability = HepG2 cytotoxicity, counter-screen for TGF-b inhibitors; Potency, µM (doses to about 46.1 µM), usual class: cytotoxic; HepG2 CAGA-GFP viability, ATP luminescence, 18 h; 0.76% of 410,000 active; AID 588856
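HepG2 CAGA-GFP cells (1000/well, DMEM with 1% FBS) received compound, then TGF-beta at 500 pg/mL final, and were incubated 18 hours at 37 degrees C. Viability was read by CellTiter-Glo luminescence. Media-only wells were set as complete cell-killing and DMSO as no toxicity.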
ATXN2 expr inh = inhibitors of ATXN2 expression; HEK-293 ATXN2-luciferase reporter, luminescence, 24 h; Potency, µM (doses to about 57 µM), actives largely listed as inhibitors; 0.72% of 360,000 active; AID 1745845; note: nearly all actives have a fitted effect of over 55% in size
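ATXN2-luciferase reporter cells (luciferase flanked by upstream and downstream ATXN2 gene portions) were treated 24 h at 37 °C with compounds at up to 57 uM. SteadyGlo luminescence gave expression; GF-AFC fluorescence gave viability.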
ATXN viability = cell viability loss in ATXN counter-screen; AID 651635; Potency, µM (highest dose often 56.7 µM), hits mostly cytotoxic; S2 cells (HEK-293 line with an ATXN2-luciferase reporter) viability, CellTiter-Fluor protease fluorescence, 24 h; 0.49% of 400,000 active; note: nearly all actives have a fitted effect of over 40% in size
Of the large screens only hits and unclear results are named; the others gave an inactive call; ! = repeats disagree. Most compounds without a hit are left out; they make up all but 4.7% or so of the library. Unless noted, calls come from the whole dose curve; as a rule, active = well fitted curve in the direction sought with a large enough effect; inconclusive = small, poorly fitted or top-dose-only effect, or another doubt; inactive = no such curve, though single readings can be large; an effect the other way counts as inactive or inconclusive.

COc1ccc(C(=O)Nc2ccccc2C(=O)Nc2cc(C)ccn2)cc1	D3 antag -63
COc1ccccc1NS(=O)(=O)c1cccc(C(=O)N/N=C/c2ccc3c(c2)OCCO3)c1	none
CCC(C(=O)N1CCN(c2ccc(OC)cc2)CC1)n1nc(C)n2c(cc3occc32)c1=O (configuration not stated)	TGFb SMAD3 inh 10µM, ATXN viability inconclusive (no result: D3 antag)
Cc1cccc(C)c1NC(=O)C1=C(O)c2ccccc2N(C)S1(=O)=O	D3 antag -52
Cc1ccc(NC(=O)CN(C)C(=O)Cc2coc3cc(C)c(C)cc23)cc1	none
CC(C)OCc1cc(CN2CCN(c3ccccc3)CC2)c(O)c2ncccc12	TGFb SMAD3 inh 2.2µM, ATXN2 expr inh 1.3µM, ATXN viability inconclusive (no result: D3 antag)
CCCSCCCNC(=O)c1cc2n(n1)CCCN(Cc1ccc(C)cc1)C2=O	TGFb SMAD3 inh inconclusive (no result: D3 antag)
O=C(Nc1ccc(Cl)cc1C(F)(F)F)c1cc(S(=O)(=O)NCc2ccccc2)ccc1F	TGFb SMAD3 inh inconclusive, ATXN viability inconclusive (no result: D3 antag)
OC(CCCN1CCCCC1)(c1ccccc1)c1ccc(C(F)(F)F)cc1 (configuration not stated)	D3 antag -99, ATXN2 expr inh inconclusive, ATXN viability inconclusive
COc1ccc(C(CNC(=O)c2ccc(S(=O)(=O)N3CC(C)CC(C)C3)cc2)N(C)C)cc1 (configuration not stated)	TGFb SMAD3 inh inconclusive, D3 antag -63
O=[N+]([O-])c1cccc(Cl)c1NCCNS(=O)(=O)c1ccccc1	D3 antag -55.7
COc1ccc(NCc2nc3ccccc3n2CCOc2ccccc2C)cc1	TGFb SMAD3 inh inconclusive, ATXN viability inconclusive (no result: D3 antag)
O=C1NC[C@H](c2ccccc2)OC(=O)[C@@H](Cc2ccc(F)cc2)CC/C=C/C[C@@H]1CC(=O)N(CCO)Cc1ccccc1	TGFb SMAD3 inh inconclusive, D3 antag -70, ATXN viability inconclusive (no result: HepG2 viability)
Cn1nnnc1SCCCNCc1ccccc1OCc1ccccc1Cl	TGFb SMAD3 inh inconclusive (no result: D3 antag, ATXN2 expr inh, ATXN viability)
Cc1cc(Cl)c(S(=O)(=O)N2CCCCCC2)cc1OCC(=O)NC1CCCCC1	none (no result: ATXN2 expr inh, ATXN viability)
CCOC(=O)c1ccc(NC(=O)c2nc[nH]c2C(=O)N[C@H](C)c2ccccc2)cc1	TGFb SMAD3 inh inconclusive, ATXN2 expr inh 32µM, ATXN viability inconclusive
COc1cc(CNc2cccc3[nH]c(C(F)(F)F)nc23)cc(OC)c1	TGFb SMAD3 inh 13µM (no result: ATXN2 expr inh)
CCN(C[C@H]1N[C@@](Cc2ccccc2)(C(=O)OC)[C@H]2C(=O)N(Cc3ccccc3)C(=O)[C@@H]12)S(=O)(=O)c1ccc(-c2ccccc2)cc1	none
Cc1ccccc1CNCCSc1nnnn1-c1ccccc1	TGFb SMAD3 inh inconclusive (no result: D3 antag)
COc1ccc(Cl)cc1S(=O)(=O)Nc1ccc2c(c1)n(C)c(=O)n2C	HepG2 viability 20µM!
Cc1ccc2c(c1)CC(C)N2S(=O)(=O)c1nnc(NC(=O)c2ccccc2F)s1 (configuration not stated)	TGFb SMAD3 inh inconclusive (no result: D3 antag, ATXN2 expr inh, ATXN viability)
CCn1c(CN2CCCCC2)nc2cc(NC(=O)c3ccc([N+](=O)[O-])cc3)ccc21	none (no result: D3 antag)
COCCNC(=O)C1CCC(CNS(=O)(=O)c2ccc3c(c2)CC(C)N3C(C)=O)CC1 (configuration not stated)	none (no result: D3 antag, ATXN2 expr inh, ATXN viability)
Cc1cn([C@@H]2C[C@@H](O)[C@H](CO)O2)c(=O)[nH]c1=O	none (no result: TGFb SMAD3 inh, DRD3 agonist, D3 antag, HepG2 viability, ATXN viability)
O=C(c1cnn(-c2cccc(F)c2)c1-n1cccc1)N1CCN(c2ccccc2F)CC1	none (no result: D3 antag, ATXN2 expr inh, ATXN viability)
CO/N=C(/c1nonc1N)N1CCN(c2ccc([N+](=O)[O-])cc2)CC1	ATXN viability inconclusive
C=CCNCCOc1ccc(C)cc1[N+](=O)[O-]	D3 antag -72
COc1ccc(S(=O)(=O)c2c(N)n(Cc3ccco3)c3nc4ccccc4nc23)cc1	TGFb SMAD3 inh inconclusive, D3 antag -71.3
COc1ccc(-c2noc(CCC(=O)N3CCN(c4cccc(F)c4)CC3)n2)cc1	DRD3 agonist 34
Cc1ccc(C)c(S(=O)(=O)Nc2cc(SCC(=O)O)c(O)c3ccccc23)c1	D3 antag inconclusive, ATXN2 expr inh inconclusive, ATXN viability 28µM
CCN(CC)c1ccc(NC(=O)C(Cc2ccccc2)NS(=O)(=O)c2ccc(Br)s2)c(C)c1 (configuration not stated)	none (no result: D3 antag)
CCn1c(/C=C/Nc2ccccc2)[n+](CC)c2ccc(Cl)cc21	D3 antag inconclusive, ATXN viability inconclusive
